Bioassay records as filed in PubChem BioAssay.
The list is not random: actives were taken first. Their share in the collection is about 19%.
Pf growth 96h – P. falciparum growth inhibition at 96 hours; P. falciparum luciferase reporter growth, 96 h; Potency, µM (top dose mostly 28.7 µM), hits mostly inhibitors; 320,000 compounds, 6.9% hits
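Infected RBCs, 2% Hct / 0.05% parasitemia final; luciferase-reporter P. falciparum; cpd 96 h, 37 C, 5% CO2; luciferase detection reagent; luminescence.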
AMA1-RON2 inh – AMA1-RON2 (P. falciparum) interaction inhibition; AlphaScreen AMA1-biotinylated RON2 peptide binding; Potency, µM (doses to about 58.2 µM), hits mostly inhibitors; 360,000 compounds, 0.2% hits; AID 720542; further: nearly all actives have a fitted effect of over 45% in size
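AMA1 (3D7) with his tag at 25 nM final met compounds first, then biotinylated RON2 peptide at 25 nM; detection used donor plus acceptor beads, 10 µg/mL apiece, read by AlphaScreen after 30 min at room temperature.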
CHX counter – counter-screen hit for Shiga toxin inhibitors, cycloheximide; 300,000 compounds, 12% hits; max response, %; cell reporter, cycloheximide protein synthesis inhibition counterscreen; AID 2314; in the data active means max response mostly above about 13%, no sharp cut-off; inactive means mostly below about 14%; further: read at 38.3 µM for the half of the compounds with a filed dose
Shiga toxin inh – blocks Shiga toxin action in Vero cells; Vero cells, Shiga toxin protein synthesis inhibition reporter; AID 2315; 290,000 compounds, 9.2% hits; inhibition, % at 38.7 µM; in the data active means inhibition mostly above about 28%, no sharp cut-off; inactive means mostly below about 43%
SARS PLP yeast – SARS-CoV PLP inhibition in yeast. Potency, µM (series often up to 32.9 µM), usual class: activators. S. cerevisiae expressing SARS-CoV PLpro, growth rescue. AID 485353. 330,000 compounds, 0.19% hits; calls by dose curve; further: nearly all actives have a fitted effect of over 55% in size
Pf growth 48h – inhibits P. falciparum growth in the first generation, 48 h | P. falciparum luciferase growth in erythrocytes, 48 h | Potency, µM (doses to about 28.7 µM), actives largely listed as inhibitors | 310,000 compounds, 5.9% hits | AID 504832
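Luminescence readout; reporter = integrated firefly luciferase in P. falciparum. RBC culture at 2% hematocrit, 0.1% parasitemia final, 37 C/5% CO2; decreased signal taken as growth inhibition.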
A number is an active result; [ ] = dose if it differs, or a comment. Unless noted, the call rests on the fitted dose curve; in most records, active means well fitted curve in the direction sought with a large enough effect; inconclusive means small, poorly fitted or top-dose-only effect, or another doubt; inactive means no such curve, though single readings can be large; an effect the other way counts as inactive or inconclusive.

What do the screens show for `O=C(NCCc1c[nH]c2ccccc12)c1cc(S(=O)(=O)N2CCCCC2)ccc1N1CCOCC1`?
Pf growth 96h: inactive; AMA1-RON2 inh: inactive; CHX counter: inactive; Shiga toxin inh: inactive; SARS PLP yeast: inactive; Pf growth 48h: 7.4µM

How did [O-][n+]1c2c(nc3c1-c1ccccc1C3O)CCCC2 (stereo unspecified) do in these assays?
Pf growth 96h: inactive; CHX counter: inactive; Shiga toxin inh: inactive; SARS PLP yeast: inactive; Pf growth 48h: inactive

What do the screens show for `CCOC(=O)c1c(C)[nH]c(C)c1C(=O)CSc1nc2ccccc2c(=O)n1-c1ccc(C)cc1`?
Pf growth 96h: inconclusive; AMA1-RON2 inh: inactive; CHX counter: inactive; Shiga toxin inh: inactive; SARS PLP yeast: inactive; Pf growth 48h: inconclusive

Results for COc1cc(NCc2ccccc2O)c2ncccc2c1 ?
Pf growth 96h: inconclusive; AMA1-RON2 inh: inactive; CHX counter: 20.2; Shiga toxin inh: inactive; SARS PLP yeast: inactive; Pf growth 48h: inconclusive

What do the screens show for `C=C1CCN(C(Cc2ccccc2)C(=O)NCc2ccccc2)S(=O)(=O)c2ccccc21` (stereo unspecified)?
CHX counter: inactive; Shiga toxin inh: inactive

What do the screens show for `CCNC(=S)NC1CC2CCCC(C1)N2CCc1ccccc1` (stereo unspecified)?
Pf growth 96h: 8.3µM; AMA1-RON2 inh: inactive; CHX counter: inactive; Shiga toxin inh: inactive; SARS PLP yeast: inactive; Pf growth 48h: inconclusive

What do the screens show for `COc1ccc(C)cc1NC(=O)CN1C(=O)COc2ccc(S(=O)(=O)N3CCOCC3)cc21`?
Pf growth 96h: inactive; AMA1-RON2 inh: inactive; CHX counter: inactive; Shiga toxin inh: inactive; SARS PLP yeast: inactive; Pf growth 48h: inactive

Results for COc1ccc(S(=O)(=O)Nc2ccc3c(c2)[C@H]2C[C@H](CC(=O)NCC4CC4)O[C@@H](CO)[C@H]2O3)cc1 ?
AMA1-RON2 inh: inactive

Results for O=C(O)c1ccccc1C(=O)NCCc1c(C(=O)O)[nH]c2ccc(F)cc12 ?
Pf growth 96h: inactive; AMA1-RON2 inh: inactive; CHX counter: inactive; Shiga toxin inh: inactive; SARS PLP yeast: inactive; Pf growth 48h: inactive

What do the screens show for `CC(C)c1ccc(/C=N/N2CCCCC2)cc1`?
Pf growth 96h: inactive; AMA1-RON2 inh: inactive; CHX counter: 31.2; Shiga toxin inh: 139.3; SARS PLP yeast: inactive; Pf growth 48h: inactive

Results for Cc1ccc(N(Cc2ccccc2)C(=O)c2cc(S(=O)(=O)N3CCOCC3)ccc2Cl)cc1 ?
Pf growth 96h: 13µM; AMA1-RON2 inh: inactive; SARS PLP yeast: inactive; Pf growth 48h: inconclusive

What do the screens show for `CCC(C)(C)NC(=O)C(c1ccccn1)N(C(=O)c1csnn1)c1ccc(C)cc1` (stereo unspecified)?
Pf growth 96h: inactive; AMA1-RON2 inh: inactive; CHX counter: inactive; Shiga toxin inh: inactive; SARS PLP yeast: inactive; Pf growth 48h: inactive

What do the screens show for `Cn1cccc1Cc1nnc(SCC(=O)Nc2ccc3c(c2)OCCO3)n1CCc1ccccc1`?
Pf growth 96h: 12µM; AMA1-RON2 inh: inactive; CHX counter: inactive; Shiga toxin inh: inactive; SARS PLP yeast: inactive

How did C=CCNC(=O)c1onc(CSc2ccc(Cl)cc2)c1C(=O)O do in these assays?
Pf growth 96h: inactive; AMA1-RON2 inh: inactive; CHX counter: inactive; Shiga toxin inh: inactive; SARS PLP yeast: inactive; Pf growth 48h: inactive

How did O=C(Nc1ccc(Cl)cc1)N1CC1 do in these assays?
AMA1-RON2 inh: inactive

Results for COc1cc(/C=C/C(=O)OCC(=O)Nc2c(C)n(C)n(-c3ccccc3)c2=O)cc(OC)c1OC ?
Pf growth 96h: 10µM; AMA1-RON2 inh: inactive; SARS PLP yeast: inactive; Pf growth 48h: inconclusive

How did CC1CN(C(=O)/C(C#N)=C2\N=C(NC(=O)c3ccc(F)cc3)c3ccccc32)CC(C)O1 (stereo unspecified) do in these assays?
Pf growth 96h: inactive; AMA1-RON2 inh: inactive; CHX counter: inactive; Shiga toxin inh: inactive; SARS PLP yeast: inactive; Pf growth 48h: inactive

Results for O=C(CN1CCC(NC(=O)c2ccco2)CC1)Nc1ccccc1[N+](=O)[O-] ?
Pf growth 96h: inconclusive; CHX counter: inactive; Shiga toxin inh: inactive; SARS PLP yeast: inactive; Pf growth 48h: inconclusive

What do the screens show for `CCC(CO)Oc1cc(NCc2ccc(OC)cc2)c2ncn(C(C)C)c2c1` (stereo unspecified)?
Pf growth 96h: inconclusive; AMA1-RON2 inh: inactive; SARS PLP yeast: inactive; Pf growth 48h: 15µM

How did Cc1cccc(CNC(=O)c2ccc(NC(=O)C3=CSCCO3)cc2)c1 do in these assays?
Pf growth 96h: inconclusive; AMA1-RON2 inh: inactive; CHX counter: 40; Shiga toxin inh: inactive; SARS PLP yeast: inactive; Pf growth 48h: inactive

What do the screens show for `CCn1nc(NC(=O)c2ccco2)c2cc3ccccc3nc21`?
Pf growth 96h: 9.3µM; AMA1-RON2 inh: inactive; CHX counter: inactive; Shiga toxin inh: inactive; SARS PLP yeast: inactive

What do the screens show for `Cc1ccc(N2C(=O)CC(Cc3cccc(C)c3)C2=O)cc1` (stereo unspecified)?
Pf growth 96h: 0.294µM; AMA1-RON2 inh: inactive; CHX counter: inactive; Shiga toxin inh: inactive; SARS PLP yeast: inactive; Pf growth 48h: inactive

How did N#Cc1ccc(NC(=S)NC(=O)C2CCCCC2)cc1 do in these assays?
AMA1-RON2 inh: inactive; SARS PLP yeast: inactive

Results for COc1cc([N+](=O)[O-])cc(/C=N/NC(=O)c2ccc(NC(=O)c3ccc(C)cc3)cc2)c1O ?
Pf growth 96h: inactive; AMA1-RON2 inh: inactive; CHX counter: inactive; Shiga toxin inh: inactive; SARS PLP yeast: inactive; Pf growth 48h: inactive

What do the screens show for `COc1ccc(-c2csc(NC(=O)c3ccccc3Br)c2C(=O)O)cc1`?
Pf growth 96h: inactive; AMA1-RON2 inh: inactive; CHX counter: inactive; Shiga toxin inh: inactive; SARS PLP yeast: inactive; Pf growth 48h: inactive[0.00184 µM]

What do the screens show for `Cc1cc(C)n(-c2ccc(C(=O)OCC(=O)Nc3ccc(Cl)cc3[N+](=O)[O-])cc2)n1`?
Pf growth 96h: inactive; AMA1-RON2 inh: inactive; CHX counter: inactive; Shiga toxin inh: inactive; SARS PLP yeast: inactive; Pf growth 48h: inactive

How did Cc1cccc(/C(N)=N/OC(=O)c2ccc(Br)o2)c1 do in these assays?
Pf growth 96h: inactive; AMA1-RON2 inh: inactive; CHX counter: 90.9; Shiga toxin inh: 90.0; SARS PLP yeast: inactive; Pf growth 48h: inactive

Results for CCCn1cc(CN2CCC(n3nccc3NC(=O)c3ccc4c(c3)OCO4)CC2)c(C)n1 ?
Pf growth 96h: 9.3µM; AMA1-RON2 inh: inactive; CHX counter: inactive; Shiga toxin inh: inactive; SARS PLP yeast: inactive; Pf growth 48h: inactive

What do the screens show for `CNC(=O)c1ccccc1NC(=O)C1CC(=O)N(C(C)C)C1` (stereo unspecified)?
Pf growth 96h: inactive; AMA1-RON2 inh: inactive; CHX counter: inactive; SARS PLP yeast: inactive; Pf growth 48h: inactive

Results for COc1ccc(C(=O)Nc2ccc(C(=O)Nc3cccc(C)c3)cc2)cc1 ?
Pf growth 96h: inactive; AMA1-RON2 inh: inactive; CHX counter: inactive; Shiga toxin inh: inactive; SARS PLP yeast: inactive; Pf growth 48h: inactive

How did COc1ccc(CC2(CO)CCN(CC3=CC[C@H]4C[C@@H]3C4(C)C)CC2)cc1 do in these assays?
Pf growth 96h: inactive; AMA1-RON2 inh: inactive; CHX counter: inactive; Shiga toxin inh: inactive; SARS PLP yeast: inactive; Pf growth 48h: 7.4µM
